Bioassay records as filed in PubChem.
GPR151 activ – activates the human receptor GPR151; PathHunter beta-arrestin GPR151 cells, luminescence; activation, % at 11.2 µM; actives 1% (n = 650,000); in the data active = activation above about 4.9%;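 also: 0% = median of compound wells and 100% = cells with positive control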
FBW7 act – activators of human E3 ligase FBW7; AlphaScreen FBW7–phospho-cyclin E peptide binding, activator screen; normalized activity (activation), % at 26.1 µM; actives 0.13% (n = 650,000); Q969H0; in the data active = normalized activity above about 1.9%;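 also: purified mutant Fbw7 with reduced substrate affinity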
Target sequence (Q969H0 whole entry, looked up): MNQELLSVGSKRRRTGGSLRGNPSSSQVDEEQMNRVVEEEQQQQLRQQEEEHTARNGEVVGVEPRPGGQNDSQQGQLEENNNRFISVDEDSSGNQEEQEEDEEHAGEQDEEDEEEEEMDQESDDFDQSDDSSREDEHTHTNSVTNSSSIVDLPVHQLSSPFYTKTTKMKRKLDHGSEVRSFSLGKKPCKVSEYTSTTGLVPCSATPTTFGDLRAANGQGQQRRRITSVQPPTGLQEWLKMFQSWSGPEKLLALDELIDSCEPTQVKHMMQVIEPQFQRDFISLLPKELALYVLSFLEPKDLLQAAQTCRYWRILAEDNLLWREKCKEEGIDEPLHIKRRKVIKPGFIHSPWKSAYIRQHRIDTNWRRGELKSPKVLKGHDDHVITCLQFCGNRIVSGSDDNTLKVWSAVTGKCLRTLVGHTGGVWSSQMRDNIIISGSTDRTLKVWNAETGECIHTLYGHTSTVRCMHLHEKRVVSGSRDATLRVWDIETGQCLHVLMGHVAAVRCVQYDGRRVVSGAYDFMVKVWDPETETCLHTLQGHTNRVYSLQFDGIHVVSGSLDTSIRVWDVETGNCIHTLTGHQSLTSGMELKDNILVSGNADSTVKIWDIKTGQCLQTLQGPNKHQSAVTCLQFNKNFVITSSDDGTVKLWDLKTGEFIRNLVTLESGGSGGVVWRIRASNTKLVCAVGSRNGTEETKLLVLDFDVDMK
MITF primary – human MITF inhibition, primary screen; AlphaScreen MITF homodimerization, bead proximity signal; inhibition, % at 2.6 µM; actives 0.91% (n = 650,000); O75030; in the data active = inhibition above about 50%;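 also: 0% = vehicle wells with protein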
TEAD-YAP block – TEAD-YAP interaction inhibition; HEK-TIYL cells, TEAD-Gal4/YAP UAS-luciferase luminescence; inhibition, % at 9.12 µM; actives 1.4% (n = 640,000); in the data active = inhibition above about 32%;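 also: 0% = median of test compound wells and 100% = reference inhibitor wells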
The depositor's hits bear a star. Sampled rows, rich in hits. Any-hit rate of the full collection: about 3.5%.

SMILES | GPR151 activ | FBW7 act | MITF primary | TEAD-YAP block
CCN(CC)CCCNCC(=O)Nc1cc(C)on1 | -2 | 1 | 1 | 8
O=C(Oc1ccccc1Br)c1cccc([N+](=O)[O-])c1 | -1 | 1 | 6 | -5
CCC(Sc1nc2ccsc2c(=O)n1Cc1ccccn1)C(=O)Nc1cccc(C)c1 (configuration not stated) | -2 | 0 | -4 | -20
COc1cc(C(Nc2ccccn2)c2ccc3ccc(C)nc3c2O)cc(OC)c1O (configuration not stated) | -1 | 0 | 19 | 33*
O=C(c1ccc(S(=O)(=O)c2cccc(Cl)c2)c([N+](=O)[O-])c1)N1CCN(c2ccc(F)cc2)CC1 | 1 | 0 | 8 | 1
CCOc1ccc(NC(=O)c2ccc(F)c(S(=O)(=O)N3CCN(c4ccccc4)CC3)c2)cc1 | 1 | 0 | 0 | 37*
O=c1c(=NNc2nn[nH]n2)c(=O)c2ccccc12 | 0 | -1 | 5 | 98*
Cc1ccc(S(=O)(=O)Nc2ccc(S(=O)(=O)N3CCCCC3)cc2[N+](=O)[O-])cc1 | 0 | 0 | -6 | -5
COc1ccc(C(=O)N2CCN(Cc3ccc4c(c3)OCO4)CC2)cc1[N+](=O)[O-] | -1 | 1 | 20 | 45*
CCOC(=O)C1=C(C)NC2=C(C(=O)CCC2)C1c1cc2c(cc1[N+](=O)[O-])OCO2 (configuration not stated) | -1 | 0 | 8 | 23
O=C(Nc1nnc(COc2ccc(C3CCCCC3)cc2)s1)C12CC3CC(CC(C3)C1)C2 | -1 | 1.9* | 26 | -10
Cc1ccc(-c2nn(-c3ccccc3)cc2/C=C2\N=C(c3ccccc3)OC2=O)o1 | 1 | 0 | 7 | -8
Cc1ccc2ncc(C(=O)N3CCN(c4ccccc4)CC3)c(=O)n2c1 | -2 | 0 | 5 | -10
O=C(Cc1ccc(F)cc1)Nc1cc(-c2cn[nH]c2)ccn1 | 0 | 0 | -16 | 82*
Cc1ccc(N2C(=O)C(Cl)=C(Nc3cc(Cl)ccc3O)C2=O)cc1 | -2 | 0 | 13 | 41*
O=C(Nc1ccc(-c2nc3ccccc3[nH]2)cc1)c1ccc(=O)n(Cc2ccccc2)n1 | 1 | 0 | 6 | 34*
COc1ccc(-n2c(SCC(=O)Nc3ccccc3OC)nc3ccsc3c2=O)cc1 | -1 | 0 | 4 | 2
COc1ccc(-c2cncc3ccc(C(=O)N[C@H](C)c4ccccc4)nc23)cc1 | 1 | 1 | 15 | 61*
COc1ccc(C)cc1Nc1cnn(C23CC4CC(CC(C4)C2)C3)c(=O)c1Cl | 2 | 0 | 4 | 10
CCOc1ccc(NC(=O)CC2Sc3ccccc3NC2=O)c([N+](=O)[O-])c1 (configuration not stated) | -1 | 0 | -11 | 52*
Cc1cccc(C(=O)O/N=C(\N)c2ccccn2)c1 | -8 | 0 | 13 | 82*
Cc1nc2ccccn2c1C(=O)NCc1ccccc1Oc1ccccc1 | -1 | 1.9* | 21 | 3
Cc1ccc(C(=O)COC(=O)c2ccccc2[N+](=O)[O-])cc1C | -4 | 0 | 19 | 49*
CCOc1ccc(S(=O)(=O)Nc2cc3c(C(=O)OCc4ccccc4)c(C)oc3c3ccccc23)cc1 | 1 | 0 | -2 | -1
C[C@H](NC(=O)N1CCC2(CC1)NCCc1c2[nH]c2ccc(Cl)cc12)c1ccccc1 | 0 | 0 | 6 | 37*
SMILES | GPR151 activ | FBW7 act | MITF primary | TEAD-YAP block
Cc1cc(=S)cc(C)n1CCCn1ccnc1 | 0 | 0 | -5 | -2
O=C1NC(=O)C(=Cc2cc(O)c(O)c(Br)c2)C(=O)N1 | 2 | 0 | 58* | 4
Cc1ccc(/C=C/C(=O)c2ccc(N3CCOCC3)cc2)s1 | 0 | 0 | -1 | 49*
CCC(=O)Nc1cc(OC)c(NC(=O)c2ccc(C(C)(C)C)cc2)cc1OC | -1 | 0 | -3 | -17
Cc1sc2ncnc(NCCC3=CCCCC3)c2c1C | 0 | 0 | 2 | 44*
COc1ccc(C(=O)Oc2ccc(C=C3C(=O)NC(=S)NC3=O)cc2)cc1 | 0 | 0 | 12 | -2
CCOC(=O)COc1ccccc1/C=C1/C(=O)N=C(N)N1C | 1 | 0 | 0 | -6
O=C(CN1Cc2ccccc2C1=O)N1CCN(c2ccccn2)CC1 | 3 | 0 | -2 | 9
CCCC(=O)NC(c1ccccc1)c1cc([N+](=O)[O-])c2cccnc2c1O (configuration not stated) | 1 | -1 | 76* | 2
Cc1c(-n2c(SCC(=O)N(c3ccccc3)C(C)C)nc3sc4c(c3c2=O)CCCC4)c(=O)n(-c2ccccc2)n1C | 0 | 0 | 6 | 2
C=CCOc1ccc(/C=N/NC(=O)CSc2nc(C)cc(C)n2)cc1 | 3 | 0 | 14 | 11
O=C(Nc1ccc(Oc2ccccc2)cc1)c1ccc(F)c(S(=O)(=O)NC2CCCCCC2)c1 | 0 | 0 | 17 | 50*
Cn1nccc1C(=O)Nc1ccc(OC(=O)c2ccnn2C)cc1 | 2 | 0 | -5 | 34*
Cc1cc2nc3cc(N)c(C)cc3cc2cc1N | 1 | 0 | 8 | 73*
CN(C)/N=C/C=C1\CC/C(=C\c2ccco2)C1=O | 1 | 0 | 55* | -42
O=C(c1ccc(S(=O)(=O)c2cccc(Cl)c2)c([N+](=O)[O-])c1)N1CCOCC1 | 2 | 0 | 0 | 32*
C/C(=N\N=c1/sc2ccccc2n1C)c1ccc(N2CCOCC2)cc1 | 3 | 0 | -6 | -8
COCCCNC(=O)/C(C#N)=C/c1cc(C)n(-c2sc3c(c2C#N)CCCC3)c1C | 0 | 0 | -7 | 59*
CS(=O)(=O)c1cc(C#N)c(N2CCNCC2)nc1-c1ccc(Cl)cc1 | 2 | 0 | 1 | 3
NCCCC[C@@H]1NC(=O)[C@@H]2C[C@H](NC(=O)c3cccs3)CN2C1=O | 3 | 0 | 3 | 7
O=C(Nc1ccccc1Cl)c1cccc2nc3ccccc3nc12 | -1 | 0 | 10 | -4
Cc1ccc2nc(C)c(C(=O)NN=C3CCCCCC3)n2c1 | 1 | 0 | -5 | 58*
Cc1ccc2cc(/C=C(\C#N)C(N)=O)c(N(C)C)nc2c1 | 0 | 0 | 4 | 6
C=CCN1/C(=C/C=C/c2sc3ccccc3[n+]2CC=C)Sc2ccccc21 | -1 | 0 | 45 | 89*
CCC(C)(C)c1ccc(OCCOCC[n+]2ccccc2)c(C(C)(C)CC)c1 | 3 | 0 | 2 | 77*
SMILES | GPR151 activ | FBW7 act | MITF primary | TEAD-YAP block
Cc1cc(C)nc(N(C)c2ccc([N+](=O)[O-])cc2)n1 | 0 | 0 | 2 | 2
Fc1cnc(Nc2ccc(CN3CCCCC3)cc2)nc1-c1cc(N2CCOCC2)cc(C(F)(F)F)c1 | 2 | 0 | 15 | 42*
CCOc1cccc(OCCn2ccnc2)c1 | 0 | 0 | 43 | 2
CC(C)NC(=O)CCCCCn1nnc2ccccc2c1=O | 1 | 0 | -6 | 2
CSc1nc2c(c(=O)[nH]c(=O)n2C)n1CCSc1nc2ccccc2s1 | 0 | 1 | 5 | 37*
Cc1ccc(N2CC(C(=O)O)CC2=O)c(C)c1 (configuration not stated) | 0 | 0 | -6 | 9
NC(=O)c1ncccc1Nc1ccnc(Nc2ccc(N3CCOCC3)cc2)c1 | 0 | 0 | 35 | 49*
c1ccc(Nc2nc3ncnc(NCCN4CCOCC4)c3[nH]2)cc1 | 0 | 0 | 0 | -10
